Values joined by “and” are separate entries in the source; they are usually repeats but may differ in a detail not shown here. Equal values may be shown once. Records with an inconclusive call do not appear. Some compounds were tested as several samples or in several runs, with calls that do not always agree. Active and inactive are the calls of the source. Calls follow the shape of the dose curve; as a rule, active = well fitted cell-killing curve with a large enough effect; inconclusive = small, poorly fitted or top-dose-only effect, or effect the other way; inactive = no such curve, though single readings can be large or run the other way.
Experiment: Viability qHTS for spleen associated tyrosine kinase inhibitor (SYKi) naive MV4-11 cells (AID 1963823); also: nearly all actives have a fitted effect of over 40% in size
Conditions: MV4-11 AML viability, CellTiter-Glo luminescence, 72 h; series mostly up to 45 µM; viability (% of control): at the top concentration
Text: Department of Medicine, Hematology/Oncology
University Hospital Frankfurt, Germany.
Trials have shown promising clinical activity of the selective SYK inhibitor entospletinib in patients with high expressing HOXA9/MEIS1 acute leukemias. As the development of resistance mechanisms is a common problem in the use of targeted drugs, we performed a chemical library screen to identify drug sensitivities in SYK inhibitor resistant AML cells. […] Glucocorticoids are potent immunosuppressants which work in part by inhibiting the transcription of cytokine genes.
Described herein is a viability screen to look for activity in the SYK inhibitor naive cell line against four NCATS compound libraries (MIPE 5.0, NPC, NPACT, and Kinase) totaling 11372 compounds. Active hits were reacquired for confirmation and further secondary assay testing.
SEQUENCE No. (e.g., 1, 2, 3, etc.); […] (e.g., Cells, Incubation, Reagent, etc.); VALUE; DESCRIPTION.
1; Media; 2uL; white, solid-bottom Corning assay plate.
2; Compounds; 23nL; Echo acoustic dispenser.
3; Cell; 5uL; 500 cells per well.
4: Incubation; 72hr; 37 C, 5% CO2, 95% humidity.
5; Reagent; 3uL; CellTiter-Glo reagent (Promega).
6; Incubation; 10min; room temperature.
7; Detection; Luminescence; ViewLux plate reader (PerkinElmer).
NOTES (numbers refer to Sequence numbers above
1. Quantitative high-throughput screening (qHTS) of small molecule compounds was conducted on naive SYKi MV4-11 cell line.
2. Twenty-three nanoliter of small molecule compounds were added to each assay plates using the Echo acoustic dispenser (Beckman Coulter).
3. Cells were seeded into the assay plates at a final density of 500 cells in 5uL of media per well using the Multi-drop Combi dispenser.
4. Plates were covered with stainless steel gasketed lids and incubated for 72 hours at standard cell culture conditions.
5. Viability was assessed by adding 3uL of CellTiter-Glo detection reagent (Promega).
6. Plates were covered with gasket lids and incubated for 10 minutes at room temperature.
7. Luminescence was measured on a ViewLux plate reader (PerkinElmer).
Potency is read from the fitted curve at half-maximal effect.

Compound	viability (% of control)	Potency
Cc1oc2nc3c(c(NC(=O)CN4CCCC4=O)c2c1C)CCCC3	84.7% (inactive)	
OC(c1ccc(-c2ccc(CN3CCN(Cc4ccncc4)CC3)cc2)c(F)c1)(C(F)(F)F)C(F)(F)F		4.17 µM (active)
c1ccc([C@H]2CN3CCSC3=N2)cc1	93.8% (inactive)	
CN(C)c1nc(Cc2ccc(NC(=O)c3ccc4ccccc4c3)cc2)nc(Cl)c1CC(=O)O	103% (inactive)	
C[C@H]1c2cccc(O)c2C(O)=C2C(=O)[C@]3(O)C(O)=C(C(N)=O)C(=O)[C@@H](N(C)C)[C@@H]3[C@@H](O)[C@@H]21		inactive and 16.6 µM (active)
Fc1cccc(-n2cnc3c(NCc4nc5c(F)c(F)ccc5[nH]4)nc(N4CCOCC4)nc32)c1		0.059 µM (active)
N#Cc1ccc(COC[C@H]2O[C@@H](n3c(NCc4ccc(Cl)c(Cl)c4)nc4c(N)ncnc43)[C@H](O)[C@@H]2O)cc1		4.68 µM (active)
Cc1cc(-c2cc(OC(=O)c3ccccc3)ccc2Cl)cc2nnc(Nc3ccc(OCCN4CCCC4)cc3)nc12		2 µM (active)
C/C(=C/CCC(CO)C1CCC2(C)C3CCC4C(C)(C)C(OC5OC(CO)C(O)C(O)C5O)CC(O)C45CC35CCC12C)COC1OC(CO)C(O)C(O)C1O (stereo not given)	63% [at 17.3 µM] (inactive)	
COc1ccc(/C=C/C(=O)O[C@@H]2[C@@H](OC(C)=O)[C@@H](OC(C)=O)[C@H](O[C@H]3[C@@H]4C=CO[C@@H](O[C@@H]5O[C@H](CO)[C@@H](O)[C@H](O)[C@H]5O)[C@@H]4[C@@]4(CO)O[C@@H]34)O[C@H]2C)cc1	72.7% [at 17.3 µM] (inactive)	
CC(C)C(=O)OCC(=O)[C@@]12O[C@H](C3CCCCC3)O[C@@H]1C[C@H]1[C@@H]3CCC4=CC(=O)C=C[C@]4(C)[C@H]3[C@@H](O)C[C@@]12C		5.9 µM (active)
Cn1c(=O)c2nc(/C=C/c3cccc(Cl)c3)n(C)c2n(C)c1=O	93% [at 91.9 µM] (inactive)	
CC(=O)N[C@H]1[C@H](O[C@@H]2c3ccc(c(Cl)c3)Oc3cc4cc(c3O[C@@H]3O[C@H](CO)[C@@H](O)[C@H](O)[C@H]3NC(=O)CCCCCCCC(C)C)Oc3ccc(cc3Cl)C[C@H]3NC(=O)[C@H](N)c5ccc(O)c(c5)Oc5cc(O)cc(c5)[C@H](NC3=O)C(=O)N[C@H]4C(=O)N[C@H]3C(=O)N[C@@H]2C(=O)N[C@@H](C(=O)O)c2cc(O)cc(O[C@H]4O[C@H](CO)[C@@H](O)[C@H](O)[C@@H]4O)c2-c2cc3ccc2O)O[C@H](CO)[C@@H](O)[C@@H]1O	84.1% (inactive)	
CC(c1c[nH]c2ccccc12)C(O)C(=O)O (stereo not given)	59.3% (inactive)	
CC1=C2C(=O)C=C(CO)C2C2OC(=O)C(CS(=O)(=O)O)C2C(OC(=O)Cc2ccc(O)cc2)C1 (stereo not given)	72% [at 17.3 µM] (inactive)	
CCOC(=O)[C@H](CCc1ccccc1)N[C@H]1CS[C@H](c2cccs2)CN(CC(=O)O)C1=O		7.42 µM (active)
O=C(NCc1nc2ccccc2c(=O)n1-c1ccc(F)cc1)Nc1ccc(Cl)c(C(F)(F)F)c1		23.1 µM (active)
CC1=C2CC(=O)C(C)CC/C=C(\C)CC2OC1=O (stereo not given)	102% (inactive)	
CC(CCC1(O)OC2CC3C4CC=C5CC(O[C@@H]6O[C@H](CO)[C@@H](O[C@@H]7O[C@@H](C)[C@H](O)[C@@H](O)[C@H]7O)[C@H](O)[C@H]6O[C@@H]6O[C@@H](C)[C@H](O)[C@@H](O)[C@H]6O)CCC5(C)C4CCC3(C)C2C1C)CO[C@@H]1O[C@H](CO)[C@@H](O)[C@H](O)[C@H]1O (stereo not given in full)		3.48 µM (active)
CN(CCO)C1CCN(c2ccc(Nc3ncc4c5ccnc(F)c5n(C5CCCC5)c4n3)nc2)CC1		0.0355 µM (active)

Compound	viability (% of control)	Potency
CCOC(=O)COc1ccc2c(c1)C[C@@H](NC[C@H](O)c1cccc(Cl)c1)CC2		18.4 µM (active)
CCOC(=O)Cn1cccc1-c1nc(-c2ccc(OC)cc2)c(-c2ccc(OC)cc2)s1		9.44 µM (active)
N#Cc1cc(NC(=O)C(=O)O)c(Cl)c(NC(=O)C(=O)O)c1	75.5% (inactive)	
C=C(C)C1CCC2(C(=O)O)CCC3(C(=O)O)C(CCC4C5(C)CCC(O)C(C)(C(=O)O)C5CCC43C)C12 (stereo not given)	54.6% [at 17.3 µM] (inactive)	
COc1cc(OC2CCN(C)CC2)ccc1Nc1ncc2c(n1)n(C1CCCC1)c(=O)n2C		1.86 µM (active)
COc1cc(CO)cc(OC)c1O[C@@H]1O[C@H](CO)[C@@H](O)[C@H](O)[C@H]1O	80.7% (inactive)	
CC1(C)[C@@H](O)CC[C@]2(C)[C@H]3C(=O)C=C4[C@@H]5C[C@@](C)(C(=O)O)CC[C@]5(C)CC[C@@]4(C)[C@]3(C)CC[C@@H]12		inactive
Cn1c(=O)cc(N2CCCC(N)C2)n(Cc2ccccc2C#N)c1=O (stereo not given)	56.1% (inactive)	
CCN(CC)CCCC(C)Nc1ccnc2cc(Cl)ccc12 (stereo not given)	72.7% [at 9.25 µM] (inactive)	8.2 µM (active)
CC1=C(COC2OC(CO)C(O)C(O)C2O)C(C(CO)C(=O)O)CC1 (stereo not given)	87.4% (inactive)	
COc1cc(/C=C/C(=O)O[C@@H]2C[C@](O)(C(=O)O)C[C@@H](O)[C@H]2O)ccc1O	94.6% (inactive)	
Cc1cc(Cl)ccc1COc1ccnn1-c1cc(C(=O)O)ccn1	78.9% (inactive)	
CCOC(=O)C1=C[C@]2(CC)CCCN3CCc4c(n1c1ccccc41)[C@@H]32		13.3 µM (active)
C=C1C(=O)O[C@@H]2C[C@@]3(C)CCCC(=C)[C@]3(O)C[C@H]12		5.8 µM (active)
O=S(=O)(O)c1ccc(Nc2ncnc3c2ncn3[C@@H]2O[C@H](CO)[C@@H](O)[C@H]2O)cc1	78.3% (inactive)	
CCOC(=O)C1=C(N)Oc2ccc(Br)cc2C1C(C#N)C(=O)OCC (stereo not given)		13.2 µM (active) and inactive
O=C(c1ccccc1)c1c(O)cc(O)cc1O[C@@H]1O[C@H](CO)[C@@H](O)[C@H](O)[C@H]1O	76.1% (inactive)	
COc1cc(C(=O)NC(N)=Nc2ccc(C)c(NC(=O)c3ccc(-c4ccccc4)cc3)c2)cc(OC)c1OC		14.8 µM (active)
O=C(c1ccccc1)c1ccc2n1CCC2C(=O)O (stereo not given)		inactive
